Measurements published in article PMC5540273 (PLoS ONE, 2017).

Tested on: PRKCH
Details: concentration: 1 μM,replicates: in singlicate; n = 1
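Further: KINOMEscan kinase panel screen.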

SMILES | %Inh [%]
CNC(=O)c1ccccc1Sc1ccc2c(/C=C/c3ccccn3)n[nH]c2c1 | 0
O=C(NCCNc1ccnc(NCc2ccc(F)cc2)n1)c1cc2ccccc2s1 [GSK1379944] | 22
CN(C)CCOc1ccc(-c2cc(-c3c[nH]nc3-c3ccccn3)ccn2)cc1 [GW835314] | 8
Cc1cc(C(=O)Nc2ccc(Oc3ccc4nc(NC(=O)C5CC5)cn4n3)cc2)nn1-c1ccccc1 | 0
Cc1ccc(-n2nc(C(C)(C)C)cc2NC(=O)Nc2ccc(OCCN3CCOCC3)c3ccccc23)cc1 [GW839464] | 0
CCN(CC)CCCCNc1ncc2cc(-c3c(Cl)cccc3Cl)c(NC(=O)NC(C)(C)C)nc2n1 | 0
CCN(CC)CCOc1ccc(Nc2ncc3cc(-c4c(Cl)cccc4Cl)c(=O)n(C)c3n2)cc1 [SB-601273] | 0
Cc1cc2cn[nH]c2cc1-c1cccc2c(N)c(C(N)=O)nnc12 | 7
CC(C)Nc1cc(-c2ccc3c(N)n[nH]c3c2)nc(N)n1 [GSK2221681] | 0
C[C@@H](Oc1cc(-c2cnn(C3CCNCC3)c2)cnc1N)c1c(Cl)ccc(F)c1Cl | 0
Cl.Cl.Nc1nc(-c2ccc3c(N)n[nH]c3c2)cc(N2CCCC(NC(=O)c3ccccc3)C2)n1 (stereo not drawn) [GSK2286775] | 0
CC(C)N1C(=O)Cc2cc(Nc3ncc(C(F)(F)F)c(NCc4cccc(S(C)(=O)=O)c4)n3)ccc21 | 0
Cl.Cl.NC[C@H](Cc1ccc(C(F)(F)F)cc1)NC(=O)c1cc(Br)c(-c2ccnc3[nH]ccc23)s1 [GSK1487252] | 98
C[C@@H]1CCN(C(=O)CC#N)C[C@@H]1N(C)c1ncnc2[nH]ccc12 | 12
CN(C)CC(O)COc1ccc(Nc2nccc(-c3cnn4nc(N5CCOCC5)ccc34)n2)cc1 (stereo not drawn) [GW767488] | 0
Cc1occc1-c1nc(N)c(OC[C@@H](N)Cc2c[nH]c3ccccc23)cc1-c1cc2c(C)n[nH]c2cn1 [GSK1660450] | 95.7
Cc1ccc2c(-c3ccncc3)c(-c3ccc(F)cc3)nn2c1.Cl [GW461484] | 0
C[C@H]1Oc2cc(cnc2N)-c2c(nn(C)c2C#N)CN(C)C(=O)c2ccc(F)cc21 | 12
NC(=O)c1cc(-c2ccccc2)cc2c(C3CCNCC3)c[nH]c12 [GSK301362] | 71
C=CC(=O)Nc1cc2c(Nc3ccc(F)c(Cl)c3)ncnc2cc1OCCCN1CCOCC1 [GW781483] | 0
CCn1c(-c2nonc2N)nc2c(C#CC(C)(C)O)nc(OCCN)cc21.Cl.Cl [GSK902056] | 96.5
Cc1n[nH]c2ccc(-c3cc(OC[C@@H](N)Cc4ccccc4)cnc3-c3ccoc3)cc12.O=C(O)C(F)(F)F.O=C(O)C(F)(F)F [GSK507358] | 95.9
Cl.Cl.NC[C@H](CC1CCCCC1)NC(=O)c1cc(Br)c(-c2ccnc3[nH]ccc23)s1 [GSK1581427] | 97.7
COc1ccc(C[C@@H](CN)NC(=O)c2cc(Br)c(-c3ccnc4[nH]ccc34)s2)cc1.Cl.Cl [GSK1389063] | 99.4
Cl.Oc1cc(-c2nc(-c3ccccc3)[nH]c2-c2ccncc2)ccc1Cl [SB-386023] | 1
Nc1nc(Nc2ccccc2)cc(-c2ccc3c(N)n[nH]c3c2)n1 [GSK2225749] | 0
O=C(NCCCN1CCOC1=O)c1cnc(NCc2cc(Cl)ccc2Cl)nc1NC1CCCC1 | 8

Tested on: PRKCI
Details: concentration: 1 μM,replicates: in singlicate; n = 1

SMILES | %Inh [%]
CNC(=O)c1ccccc1Sc1ccc2c(/C=C/c3ccccn3)n[nH]c2c1 | 9
O=C(NCCNc1ccnc(NCc2ccc(F)cc2)n1)c1cc2ccccc2s1 [GSK1379944] | 8
CN(C)CCOc1ccc(-c2cc(-c3c[nH]nc3-c3ccccn3)ccn2)cc1 [GW835314] | 14
Cc1cc(C(=O)Nc2ccc(Oc3ccc4nc(NC(=O)C5CC5)cn4n3)cc2)nn1-c1ccccc1 | 44
Cc1ccc(-n2nc(C(C)(C)C)cc2NC(=O)Nc2ccc(OCCN3CCOCC3)c3ccccc23)cc1 [GW839464] | 20
CCN(CC)CCCCNc1ncc2cc(-c3c(Cl)cccc3Cl)c(NC(=O)NC(C)(C)C)nc2n1 | 19
CCN(CC)CCOc1ccc(Nc2ncc3cc(-c4c(Cl)cccc4Cl)c(=O)n(C)c3n2)cc1 [SB-601273] | 26
Cc1cc2cn[nH]c2cc1-c1cccc2c(N)c(C(N)=O)nnc12 | 23
CC(C)Nc1cc(-c2ccc3c(N)n[nH]c3c2)nc(N)n1 [GSK2221681] | 11
C[C@@H](Oc1cc(-c2cnn(C3CCNCC3)c2)cnc1N)c1c(Cl)ccc(F)c1Cl | 24
Cl.Cl.Nc1nc(-c2ccc3c(N)n[nH]c3c2)cc(N2CCCC(NC(=O)c3ccccc3)C2)n1 (stereo not drawn) [GSK2286775] | 24
CC(C)N1C(=O)Cc2cc(Nc3ncc(C(F)(F)F)c(NCc4cccc(S(C)(=O)=O)c4)n3)ccc21 | 0
Cl.Cl.NC[C@H](Cc1ccc(C(F)(F)F)cc1)NC(=O)c1cc(Br)c(-c2ccnc3[nH]ccc23)s1 [GSK1487252] | 17
C[C@@H]1CCN(C(=O)CC#N)C[C@@H]1N(C)c1ncnc2[nH]ccc12 | 5
CN(C)CC(O)COc1ccc(Nc2nccc(-c3cnn4nc(N5CCOCC5)ccc34)n2)cc1 (stereo not drawn) [GW767488] | 36
Cc1occc1-c1nc(N)c(OC[C@@H](N)Cc2c[nH]c3ccccc23)cc1-c1cc2c(C)n[nH]c2cn1 [GSK1660450] | 34
Cc1ccc2c(-c3ccncc3)c(-c3ccc(F)cc3)nn2c1.Cl [GW461484] | 28
C[C@H]1Oc2cc(cnc2N)-c2c(nn(C)c2C#N)CN(C)C(=O)c2ccc(F)cc21 | 21
NC(=O)c1cc(-c2ccccc2)cc2c(C3CCNCC3)c[nH]c12 [GSK301362] | 35
C=CC(=O)Nc1cc2c(Nc3ccc(F)c(Cl)c3)ncnc2cc1OCCCN1CCOCC1 [GW781483] | 0
CCn1c(-c2nonc2N)nc2c(C#CC(C)(C)O)nc(OCCN)cc21.Cl.Cl [GSK902056] | 20
Cc1n[nH]c2ccc(-c3cc(OC[C@@H](N)Cc4ccccc4)cnc3-c3ccoc3)cc12.O=C(O)C(F)(F)F.O=C(O)C(F)(F)F [GSK507358] | 33
Cl.Cl.NC[C@H](CC1CCCCC1)NC(=O)c1cc(Br)c(-c2ccnc3[nH]ccc23)s1 [GSK1581427] | 0
COc1ccc(C[C@@H](CN)NC(=O)c2cc(Br)c(-c3ccnc4[nH]ccc34)s2)cc1.Cl.Cl [GSK1389063] | 56
Cl.Oc1cc(-c2nc(-c3ccccc3)[nH]c2-c2ccncc2)ccc1Cl [SB-386023] | 0
Nc1nc(Nc2ccccc2)cc(-c2ccc3c(N)n[nH]c3c2)n1 [GSK2225749] | 20
O=C(NCCCN1CCOC1=O)c1cnc(NCc2cc(Cl)ccc2Cl)nc1NC1CCCC1 | 23
